Assay outcomes deposited in PubChem BioAssay by National Center for Advancing Translational Sciences (NCATS).
Most compounds without a hit are left out; they make up all but 3.2% or so of the library.
USP2a block: USP2a (human) protease inhibition | 330,000 compounds, 0.01% hits | Potency, µM (doses to about 38.3 µM), for inactives: top-dose activity change, negative = inhibition, actives largely listed as inhibitors | O75604 | AID 463254 | USP2 core, Ub-CHOP2 coupled fluorogenic reporter, 485/531;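 note: potency is the fitted concentration of half-maximal effect; plate controls were DMSO wells for no effect and full inhibition by NEM control for full effect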
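Deubiquitinase activity read as fluorescence (485/531 nm) after Ub-CHOP2 cleavage activates the enterokinase reporter on its substrate; USP2 core 10nM, Ub-CHOP2 and substrate 25nM each, 30min compound preincubation then 60min RT; data normalized to NEM, curves fitted.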
VDR inh: vitamin D3 receptor (human) inhibition. P11473. VDR-SRC2-3 peptide fluorescence polarization, 2 h. Potency, µM, without a hit: max response, negative = inhibition, actives largely listed as inhibitors. 400,000 compounds, 0.93% hits; note: potency is the fitted concentration of half-maximal effect
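Compounds are added to VDR with labelled SRC2-3 coactivator peptide and held 2 h at room temperature. Inhibition of the VDR–peptide interaction is then read as a change in fluorescence polarization.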
PLK1 PBD inh: blocks phosphopeptide binding to human PLK1 polo-box domain; P53350; Potency, µM, inactives show max response, negative = inhibition, usual class: inhibitors; 360,000 compounds, 2.8% hits; Plk1 PBD binding of FITC phosphopeptide, fluorescence polarization; note: potency is the fitted concentration of half-maximal effect; series mostly up to about 57 µM; nearly all actives have a fitted effect of over 65% in size
GALK inh: inhibitors of human galactokinase; Purified GALK, Kinase-Glo residual ATP luminescence; AID 1868; 270,000 compounds, 0.007% hits; Potency, µM (series often up to 57.5 µM), for the others: top-dose activity change, negative = inhibition, most hits filed as inhibitors; note: potency is the fitted concentration of half-maximal effect
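ATP-depletion format; final 35 uM ATP, 100 uM D-galactose, 5 nM enzyme; pH 8.0 HEPES/Mg2+ buffer; 60 min RT; luminescence read 10 min after detection reagent.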
Coupling enz: coupling enzyme interference in Giardia aldolase counter-screen | 290,000 compounds, 0.67% hits | activity change, negative = inhibition, % at 58.2 µM, hits read low | AID 2472 | coupling enzyme system counterscreen, AmpLite Red fluorescence; in the data active = activity change below about -30%
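Counterscreen of the coupled detection system alone, without aldolase: glyceraldehyde-3-phosphate coupling enzymes plus AmpLite Red readout. Compounds at 57.5 uM final, 10 min RT preincubation, 20 min RT reaction, fluorescence 525/598 nm.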
USP1 inh: blocks the human USP1/UAF1 deubiquitinase complex; recombinant USP1/UAF1, Ub-Rhodamine cleavage fluorescence; Potency, µM (series often up to 57.1 µM), without a hit: at the top dose activity change, negative = inhibition, most hits filed as inhibitors; 390,000 compounds, 0.23% hits; AID 743255; note: potency is the fitted concentration of half-maximal effect; nearly all actives have a fitted effect of over 60% in size
Target sequence (O94782 whole entry, looked up): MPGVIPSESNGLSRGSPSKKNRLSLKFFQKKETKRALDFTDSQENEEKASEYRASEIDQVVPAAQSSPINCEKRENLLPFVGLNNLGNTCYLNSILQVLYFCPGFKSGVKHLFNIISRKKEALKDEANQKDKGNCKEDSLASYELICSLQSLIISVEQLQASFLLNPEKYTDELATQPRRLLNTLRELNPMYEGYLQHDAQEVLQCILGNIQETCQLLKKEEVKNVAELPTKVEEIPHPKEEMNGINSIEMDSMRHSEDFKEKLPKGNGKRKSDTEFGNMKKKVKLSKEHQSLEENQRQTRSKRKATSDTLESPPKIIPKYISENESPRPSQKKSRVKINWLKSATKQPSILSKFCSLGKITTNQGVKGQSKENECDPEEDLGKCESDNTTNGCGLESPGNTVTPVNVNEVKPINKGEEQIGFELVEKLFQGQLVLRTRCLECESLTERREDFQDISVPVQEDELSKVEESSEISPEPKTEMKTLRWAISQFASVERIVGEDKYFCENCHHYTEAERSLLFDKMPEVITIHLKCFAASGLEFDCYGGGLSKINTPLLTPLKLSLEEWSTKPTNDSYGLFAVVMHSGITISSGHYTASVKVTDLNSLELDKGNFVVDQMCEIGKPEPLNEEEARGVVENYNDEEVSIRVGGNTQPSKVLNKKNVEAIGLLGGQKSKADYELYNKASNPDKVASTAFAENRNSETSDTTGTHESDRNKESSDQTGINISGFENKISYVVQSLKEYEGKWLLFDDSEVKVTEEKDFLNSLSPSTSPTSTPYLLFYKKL
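USP1/UAF1 complex at 1 nM was preincubated with compound for 15 min at room temperature, then Ub-Rho substrate (150nM final) was added. Fluorescence (480/540 nm) was read kinetically, 6 reads every 60 seconds.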
* = called active by the depositor; ! = not active in a repeat. Unless noted, calls come from the whole dose curve; as a rule, active = well fitted curve in the direction sought with a large enough effect; inconclusive = small, poorly fitted or top-dose-only effect, or another doubt; inactive = no such curve, though single readings can be large; an effect the other way counts as inactive or inconclusive. Unless noted, % is set by controls: 0 for no effect and ±100 for the full control effect.

For CCOC(=O)C1C(=O)CC(C)(O)C(C(=O)OCC)C1c1ccc(F)cc1 (centres undefined) the results were USP2a block 1%, VDR inh -3%, PLK1 PBD inh 1%, GALK inh 0%, Coupling enz 2 and USP1 inh -13%.
CCOc1cc(/C=C/C(=O)O)ccc1OCCO was read as USP2a block 0%, VDR inh inconclusive, PLK1 PBD inh 27µM*, GALK inh -3%, Coupling enz 3 and USP1 inh -11%.
For O=C(Nc1nccs1)C1CCN(S(=O)(=O)c2cccnc2)CC1 the results were USP2a block 3%, VDR inh -1%, PLK1 PBD inh 2%, GALK inh 1%, Coupling enz 5 and USP1 inh -27%.
`O=C1c2cccc3c(O)ccc(c23)C(=O)N1Cc1ccccc1` gave USP2a block inconclusive, VDR inh 9%, PLK1 PBD inh 6µM*, GALK inh -6%, Coupling enz 9 and USP1 inh 6.3µM*.
For O=C(CSc1ccc2c(c1)OCCO2)Nc1ccccc1 the results were PLK1 PBD inh -13% and USP1 inh -28%.
O=C(c1nnc(-c2ccccc2)o1)C1CC1 was read as USP2a block 1%, VDR inh -5%, PLK1 PBD inh 6%, GALK inh 0%, Coupling enz -3 and USP1 inh -21%.
Screening N#Cc1ccccc1NC(=O)COC(=O)c1cccs1 returned USP2a block 0%, VDR inh -4%, PLK1 PBD inh -3% and USP1 inh -4%.
`Cc1ccc(/C=N/n2c(C)nnc2C)s1` gave USP2a block 0%, VDR inh -21%, PLK1 PBD inh 27µM*, GALK inh 0%, Coupling enz 0 and USP1 inh -18%.
For Cc1cccc(Cn2c(C(=O)OC(C)C)cc3c2ccn3C)c1 the results were USP2a block 1%, VDR inh -9%, PLK1 PBD inh -23%, GALK inh 2%, Coupling enz -32* and USP1 inh -21%.
Cc1[nH][nH]c(=O)c1C(c1c(C)[nH][nH]c1=O)c1cn(C)c2ccccc12 was read as USP2a block -2%, VDR inh 5%, PLK1 PBD inh -18%, GALK inh 6%, Coupling enz -65* and USP1 inh inconclusive.
`N#CC1=C(SCC(=O)NC2CC2)NC(=O)C(C#N)C12CCCCC2` (centres undefined) gave USP2a block -1%, VDR inh -3%, PLK1 PBD inh 1%, GALK inh 1%, Coupling enz 3 and USP1 inh -9%.
Screening CNC(=O)C1(CC(C)C)C=CCN1C(C)=O (centres undefined) returned USP2a block -1%, VDR inh 3%, PLK1 PBD inh -3%, Coupling enz 4 and USP1 inh -24%.
COc1cc2c(cc1OC)C(c1cc([N+](=O)[O-])ccc1O)NCC2 (centres undefined) was read as USP2a block 2%, VDR inh -5%, PLK1 PBD inh 1%, GALK inh 4%, Coupling enz 5 and USP1 inh -28%.
`CC(C)(C)OC(=O)N1CCC2(CC1)Oc1ccc(F)cc1C(=O)C21CC(c2cccnc2)=NO1` (centres undefined) gave USP2a block 0%, VDR inh -20%, PLK1 PBD inh -13%, GALK inh 5%, Coupling enz 4 and USP1 inh -9%.
`Cc1c(C2(O)CCCCC2)[nH]c2ncccc12` gave USP2a block -1%, VDR inh 6%, PLK1 PBD inh -3% and USP1 inh -21%.
`O=C(Nc1nc2ccc(F)cc2s1)c1nc(S(=O)(=O)Cc2ccccc2F)ncc1Cl` gave VDR inh inconclusive and USP1 inh -28%.
For CCN(CC)S(=O)(=O)c1ccc(NN)nc1 the results were USP2a block -2%, VDR inh inconclusive, PLK1 PBD inh 24µM*, GALK inh 13%, Coupling enz -6 and USP1 inh -19%.
`O=C(O)CSc1c2ccccc2cc2ccccc12` gave USP2a block -1%, VDR inh 71µM*, PLK1 PBD inh 27µM*, GALK inh -5%, Coupling enz 12 and USP1 inh -22%.
CCN(C(=O)CCNC(=O)Cn1cnc2ccccc2c1=O)c1cc(OC)ccc1OC was read as VDR inh -6% and USP1 inh -24%.
Screening Cc1ccccc1NC(=O)NC1(C(=O)NCCCN2CCOCC2)CCCCC1 returned USP2a block 0%, VDR inh -9%, PLK1 PBD inh 2%, GALK inh 1%, Coupling enz 1 and USP1 inh -14%.
Screening COC(=O)CCC(=O)OC1(C)C(=O)C2=CN(CC(C)C)C(c3ccc(OC)cc3)=CC2=C(Br)C1=O (centres undefined) returned USP2a block 0%, GALK inh -1% and Coupling enz -40*!.
Screening CC(=O)CSc1nc2c(c(=O)[nH]c(=O)n2C)n1Cc1cccc(Br)c1 returned USP2a block 1%, VDR inh -20%, PLK1 PBD inh 19µM*, GALK inh -2%, Coupling enz -1 and USP1 inh -2%.
`COc1cc(S(=O)(=O)N2CCN(c3ccccc3F)CC2)ccc1Cl` gave USP2a block 0%, VDR inh -1%, PLK1 PBD inh -1%, GALK inh 2%, Coupling enz -3 and USP1 inh -22%.
For CC1(C)C2CCC1(C)C(OC(=O)C[n+]1ccccc1)C2 (centres undefined) the results were USP2a block -1%, VDR inh 22µM*, PLK1 PBD inh 19µM*, GALK inh 6%, Coupling enz 1 and USP1 inh -29%.
`COc1ccc(OCc2cc(C(=O)N(C)C(C)c3ccon3)no2)c(Cl)c1` (centres undefined) gave USP2a block -2%, VDR inh -10%, PLK1 PBD inh 1%, GALK inh -1% and USP1 inh -18%.
For Cc1ccc(N2CCN(C(=S)c3ccc(N(C)C)cc3)CC2)cc1 the results were USP2a block 4%, VDR inh inconclusive, PLK1 PBD inh 17µM*, GALK inh 1%, Coupling enz 0 and USP1 inh -10%.
Screening O=c1c(-c2ccc(F)cc2)[n+]([O-])c2ccccc2n1OCc1ccccn1 returned USP2a block 1%, VDR inh inconclusive, PLK1 PBD inh 21µM*, GALK inh 7%, Coupling enz 2 and USP1 inh -2%.
For Cc1ccccc1-c1nc2c(=O)n(C)c(=O)nc-2n(C)n1 the results were VDR inh -22%.
